Laboratory results from PubChem BioAssay (Tox21).
Inconclusive results are not listed. Where a call stands in place of a potency, no number is given. The source made the active and inactive calls. The call rests on the fitted dose curve; in most records, active means well fitted cell-killing curve with a large enough effect in the repeat runs; inconclusive means weak or mixed curves; inactive means no such curve, though single readings can be large or run the other way.
Potency means the concentration at half of the fitted maximal effect.

Assay: qHTS assay to identify small molecule antagonists of the androgen receptor (AR) signaling pathway - cell viability counter screen (AID 743033; further: nearly all actives have a fitted effect of over 45% in size)
Conditions: AR-bla HEK293 viability, CellTiter-Glo luminescence, 16 h; series mostly up to 58.5 µM
In the case of `CN[C@@H]1CCc2[nH]c3ccc(C(N)=O)cc3c2C1`, the Potency is reported as “inactive”. For `FC(F)(F)C(F)(F)C(F)(F)C(F)(F)C(F)(F)C(F)(F)F`, the Potency was “inactive”. With `Nc1ncnc2c1ncn2CCOCP(=O)(O)O` the Potency was “inactive”. In the case of `CCCCCCCCCCCCCCCC(=O)OC[C@@H](NC(=O)C(Cl)Cl)[C@H](O)c1ccc([N+](=O)[O-])cc1`, the Potency is reported as “inactive”. For `C/C(=C(\CCOC(=O)c1ccccc1)SS/C(CCOC(=O)c1ccccc1)=C(/C)N(C=O)Cc1cnc(C)nc1N)N(C=O)Cc1cnc(C)nc1N`, the Potency was “inactive”. For `CCOc1cc(-c2nccc3cc(OC)c(OC)cc23)cc(OCC)c1OCC`, the Potency was “inactive”. For `CCOC(=O)[C@H](CCc1ccccc1)N[C@@H](C)C(=O)N1CC2(C[C@H]1C(=O)O)SCCS2`, the Potency was “inactive”. With `CC(=O)N=c1sc(S(N)(=O)=O)nn1C` the Potency was “inactive”. In the case of `CN1[C@@H]2CCC[C@H]1CC(NC(=O)c1nn(C)c3ccccc13)C2` (stereo not given in full), the Potency is reported as “inactive”. For `O=C(O[C@H]1CN2CCC1CC2)N1CCc2ccccc2[C@@H]1c1ccccc1`, the Potency was “inactive”. In the case of `CCC[C@@]1(CCc2ccccc2)CC(O)=C([C@H](CC)c2cccc(NS(=O)(=O)c3ccc(C(F)(F)F)cn3)c2)C(=O)O1`, the Potency is reported as “inactive”. With `COC1=C(C(=O)O)N2C(=O)[C@@H](NC(=O)[C@H](N)C3=CCC=CC3)[C@H]2SC1` the Potency was “inactive”. With `CCCCc1cc2c(=O)c(C(=O)OC)c[nH]c2cc1OCc1ccccc1` the Potency was “inactive”. For `CCCCCCCCCCCCCCCCCC(=O)[O][Al]`, the Potency was “inactive”. For `CCNC(=O)[C@@H]1CCCN1C(=O)[C@H](CCCN=C(N)N)NC(=O)[C@H](CC(C)C)NC(=O)[C@@H](Cc1c[nH]c2ccccc12)NC(=O)[C@H](Cc1ccc(O)cc1)NC(=O)[C@H](CO)NC(=O)[C@H](Cc1c[nH]c2ccccc12)NC(=O)[C@H](Cc1cnc[nH]1)NC(=O)[C@@H]1CCC(=O)N1`, the Potency was 23.9 µM (active).
